KB-V1 cytotox = kills drug-selected multidrug resistant KB-V1 cells; Potency, µM (series often up to 46.1 µM), most hits filed as cytotoxic; 400,000 compounds, 3.4% hits; KB-V1 MDR cells viability, CellTiter-Glo, 72 h; also: % is scaled to controls: 0 for no effect and ±100 for the full control effect; nearly all actives have a fitted effect of over 60% in size
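Cells of the MDR subline KB-V1 are plated, dosed with compound at multiple concentrations, and incubated 72 h at 37 degrees C; CellTiter-Glo is then added and luminescence read after 10 min.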
ELG1 DNA repair = blocks ELG1-dependent DNA repair in HEK293T cells | HEK293T ELG1-luciferase reporter, luminescence, 16 h; DNA damage induced by 5-fluorouridine | Potency, µM (series often up to 46.1 µM), inactives show at the highest dose activity change, negative = inhibition, usual class: inhibitors | 330,000 compounds, 2.3% hits; also: % is scaled to controls: 0 for no effect and ±100 for the full control effect; nearly all actives have a fitted effect of over 55% in size
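Luminescence from the luciferase reporter, measured 30 min after ONE-Glo reagent at room temperature, was the read-out. Beforehand, 2,000 cells per well were exposed for 16 hr at 37 °C to 5-fluorouridine together with compound or vehicle.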
KB-3-1 cytotox = kills parental KB-3-1 adenocarcinoma cells; KB-3-1 viability, CellTiter-Glo ATP luminescence, 72 h; Potency, µM (doses to about 46.1 µM), usual class: cytotoxic; 400,000 compounds, 1.4% hits; AID 1347075; also: % is scaled to controls: 0 for no effect and ±100 for the full control effect; nearly all actives have a fitted effect of over 60% in size
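KB-3-1 cells, DMEM (no phenol red) + 10% FBS; compound by pin transfer, 72 h, 37 °C. Readout: CellTiter-Glo luminescence after 10 min. Data normalized, curve-fitted.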
SW480 rereplic = DNA re-replication induction in SW480 cells. 340,000 compounds, 1.8% hits. Potency, µM (series often up to 46.1 µM), for the others: at the highest dose re-replication activation, actives largely listed as activators. SW480 DNA re-replication, Hoechst DNA content imaging, 48 h. AID 624297; also: % of control where 0% means no effect; nearly all actives have a fitted effect of over 55% in size
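Image-based read-out: total Hoechst fluorescence of nuclei (405 nm excitation, 500-530 nm emission), with hits raising the fraction of high-intensity nuclei. SW480 colon cells incubated 48 hr with compounds at 37 C.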
MCF10A rerep = inducers of DNA re-replication in MCF 10A breast cells | MCF 10A DNA re-replication, Hoechst nuclear intensity, 48 h | Potency, µM (doses to about 46.1 µM), without a hit: at the highest dose activity, positive = re-replication, most hits filed as activators | 350,000 compounds, 2.9% hits; also: % of control where 0% means no effect; nearly all actives have a fitted effect of over 50% in size
Numbers without * were called inactive; i = inactive; ? = inconclusive; . = not tested or not shown. This is a sample that favours compounds with a hit; in the whole collection about 8.1% have one here. Calls follow the shape of the dose curve; as a rule, active = well fitted curve in the direction sought with a large enough effect; inconclusive = small, poorly fitted or top-dose-only effect, or another doubt; inactive = no such curve, though single readings can be large; an effect the other way counts as inactive or inconclusive. Potency is read from the fitted curve at half-maximal effect.

SMILES	KB-V1 cytotox	ELG1 DNA repair	KB-3-1 cytotox	SW480 rereplic	MCF10A rerep
Cc1c(C(=O)OC(C)C)sc(NC(=O)C2CCCO2)c1C(=O)OC(C)C (stereo unspecified)	?	?	i	15.3%	13µM*
Cc1ccc2nsnc2c1S(=O)(=O)N1CCN(CCc2ccccc2)CC1	11.6µM*	?	?	0.8%	15.8%
NN=C1c2cc(S(=O)(=O)NCCO)ccc2-c2ccc(S(=O)(=O)NCCO)cc21	i	.	?	.	.
COc1ccc(/C=C/c2nc3cc(-c4ccccc4)ccc3o2)cc1O	?	?	?	18.4µM*	5.8µM*
O=C1c2ccccc2C(=O)c2c(Nc3ccc(CCO)cc3)ccc(O)c21	i	14.6µM*	i	0.0%	-12.3%
Oc1ccc(N2CCN(c3ncnc4sc5c(c34)CCC5)CC2)cc1	i	?	i	?	13µM*
O=C(Nc1ccccn1)c1ccc(S(=O)(=O)c2ccc(Cl)cc2)cc1	7.31µM*	?	?	8.9%	-0.2%
Cc1ccc(-c2cc(C(=O)NCCCn3ccnc3)c3cc(Br)ccc3n2)o1	20.6µM*	0.9%	i	?	8.5%
COc1ccc(C2OC(=O)CC2C(=O)NC2CCCCCC2)cc1OC (stereo unspecified)	13µM*	-1.1%	i	?	6.7%
Cn1c(=O)c(C(=O)NC2CCCCCC2)c(O)c2ccccc21	i	27.2%	i	9.0%	2.6%
O=C1C(Cc2ccccc2)NC(=S)N1Cc1ccccc1 (stereo unspecified)	i	5.1%	i	-6.9%	6.8%
COc1cccc(CNc2ccc([N+](=O)[O-])cc2C)c1	14.6µM*	10.3%	i	?	1.1%
CC(C)c1cc(C(=O)OCC(=O)NC(=O)NCc2ccco2)c(O)c(C(C)C)c1	?	-19.7%	?	8.3%	16.4µM*
O=C1/C(=C\c2ccccc2)CCc2c1[nH]c1ccccc21	?	?	1.3µM*	3.26µM*	?
Cc1nn2c(-c3ccccc3)nnc2c2ccccc12	5.8µM*	?	?	-2.0%	0.4%
CN(C)c1nc(SCC(=O)Nc2ccccc2)nc(N2CCOCC2)n1	?	?	i	-7.0%	-2.4%
CC(NC(=O)Cn1ncc(Cl)c(Cl)c1=O)C12CC3CC(CC(C3)C1)C2 (stereo unspecified)	?	18.4µM*	6.51µM*	5.17µM*	3.66µM*
COc1ccccc1C(=O)Nc1ccc(C(=O)/C=C/c2cccs2)cc1	23.1µM*	5.0%	i	?	?
O=C(NCc1ccc(F)cc1)N1CCc2ccccc2C1	i	?	i	-28.0%	-2.5%
C=CCNc1nc(-c2cccc(OC)c2O)nc2ccccc12	i	?	i	3.5%	23.1µM*
CCc1ccc(OCC(O)CN2CCC(CN3C(=O)c4cccc5cccc(c45)C3=O)CC2)cc1 (stereo unspecified)	?	?	23.1µM*	-0.8%	-10.6%
CCOC(=O)C1(Cc2ccccc2)CCN(Cc2ccc(C3CCCCO3)s2)CC1 (stereo unspecified)	?	?	i	11.5%	16.4µM*
CSc1ccc(C(=O)/C=C/c2ccc(N)cc2)cc1	?	?	?	?	23.1µM*
CNc1ncnc2c1ncn2-c1ccccc1	?	.	i	?	3.8%
CCOC(=O)c1sc(NC(=O)CN(CC(C)C)CC(C)C)c(C(=O)OCC)c1C	20.6µM*	-8.2%	?	2.7%	?
O=C(NCc1ccco1)C1CCN(c2nnc(-n3cccc3)s2)CC1	i	?	i	-2.0%	7.9%
O=C(c1cc2cc(Br)cc(Br)c2oc1=O)N1CCCc2ccccc21	.	1.5%	.	.	.

Source: PubChem BioAssay
